Assay results reported in PubChem BioAssay (Tox21).
Records with an inconclusive call do not appear. The source made the active and inactive calls. Unless noted, the call rests on the fitted dose curve; in most records, active means well fitted curve in the direction sought with a large enough effect in the repeat runs; inconclusive means weak or mixed curves; inactive means no such curve, though single readings can be large; an effect the other way counts as inactive or inconclusive.

Key:
[1] = qHTS assay for small molecule agonists of the p53 signaling pathway (AID 651631; calls by dose curve; further: nearly all actives have a fitted effect of over 15% in size)
Summary of the method: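 p53RE-bla HCT-116 cells; compounds 16 h, 37 °C; LiveBLAzer B/G FRET substrate 2 h RT; fluorescence intensity read-out, qHTS format.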

[2] = qHTS assay for small molecules that induce genotoxicity in human embryonic kidney cells expressing luciferase-tagged ATAD5 (AID 651632); further: nearly all actives have a fitted effect of over 15% in size
Summary of the method: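 Quantitative HTS in HEK293T expressing luciferase-tagged ATAD5, whose levels rise upon DNA damage. Exposure ran 16 hr at 37C and 5% CO2, with luminescence read 30 min after Amplite addition at room temperature.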

[3] = qHTS assay for small molecule agonists of the p53 signaling pathway - cell viability (AID 651633; calls by dose curve;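 further: p53RE-bla HCT reporter cells with a stable beta-lactamase p53 reporter; series mostly up to about 83 µM; nearly all actives have a fitted effect of over 30% in size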)
Summary of the method: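 Viability counter-read: CellTiter-Glo luminescence (30 min, room temperature) in the same p53RE-bla plates. These plates had been exposed to compounds for 16 h at 37 C.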

[4] = qHTS assay for small molecules that induce genotoxicity in human embryonic kidney cells expressing luciferase-tagged ATAD5 - cell viability (AID 651634; calls by dose curve; further: nearly all actives have a fitted effect of over 25% in size)
Summary of the method: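 After 15.5 hr incubation with compound at 37C, 5% CO2, HEK293T ATAD5-luciferase cells received CellTiter-Fluor reagent; fluorescence intensity was quantified following 30 min at 37C.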

[5] = qHTS assay for small molecule disruptors of the mitochondrial membrane potential - cell viability (AID 720634; calls by dose curve;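 further: human HepG2 liver cancer cells; series mostly up to about 83 µM; nearly all actives have a fitted effect of over 20% in size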)
Summary of the method: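 ATP-based luminescent viability readout (CellTiter-Glo, 30 min, room temperature) in HepG2 cells multiplexed with the m-MPI membrane potential dye; compound exposure lasted 1 hr at 37 C.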

[6] = qHTS assay for small molecule disruptors of the mitochondrial membrane potential (AID 720635)
Summary of the method: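 Mitochondrial membrane potential tracked with Mito-MPS dye, red aggregates (ex 540/em 590 nm) against green monomers (ex 490/em 535 nm). Compound treatment 1 hr at 37C, dye 30 min in HepG2.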

[7] = qHTS assay to test for compound auto fluorescence at 590 nm (red) in HepG2 cells (AID 720674)
Summary of the method: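 Red autofluorescence (Ex/Em 540/590 nm, Rose Bengal sodium equivalents) was measured in HepG2 cells, 2,000 per well in MEM plus 10% FBS, plated overnight at 37 C. Readings were taken 1 hr after adding 23 nL compound or DMSO, at 37 C and 5% CO2.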

[8] = qHTS assay to test for compound auto fluorescence at 535 nm (green) in HepG2 cells (AID 720675)
[9] = qHTS assay to test for compound auto fluorescence at 460 nm (blue) in HEK293 cells (AID 720678)
Summary of the method: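 Auto fluorescence in the blue band was quantified as triamterene equivalency. HEK293 cells were seeded at 2,000/well, dosed after a 4-5 hr attachment, and kept overnight at 37C before the 405/460 nm reading.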

[10] = qHTS assay to test for compound auto fluorescence at 590 nm (red) in HEK293 cells (AID 720679)
Summary of the method: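 Autofluorescence equivalency to Rose Bengal sodium, 540/590nm, in HEK293 cells exposed overnight to 23 nL compound per well.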

[11] = qHTS assay to test for compound auto fluorescence at 535 nm (green) in HEK293 cells (AID 720680)
[12] = qHTS assay to test for compound auto fluorescence at 460 nm (blue) in HEK293 cell free culture (AID 720681)
Summary of the method: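 Blue fluorescence (Ex 405/Em 460 nm, triamterene-equivalent) was read immediately after pin transfer of compound or DMSO into medium (DMEM, 10% FBS) without cells.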

[13] = qHTS assay to test for compound auto fluorescence at 535 nm (green) in HEK293 cell free culture (AID 720682)
Summary of the method: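 Cell-free medium (DMEM, 10% FBS) receives compound or DMSO by pintool. Plate read directly at Ex 485/Em 535 nm. Signal converted to fluorescein equivalency.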

[14] = qHTS assay to test for compound auto fluorescence at 590 nm (red) in HEK293 cell free culture (AID 720683)
Summary of the method: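 Red-channel autofluorescence of compounds in culture medium (DMEM, 10% FBS), no cells, measured at 540/590 nm. Rose Bengal sodium is the reference fluorophore for equivalence.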

[15] = qHTS assay to test for compound auto fluorescence at 590 nm (red) in HepG2 cell free culture (AID 720684)
Summary of the method: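 No cells present: MEM + 10% FBS only. Compound pinned in, red label read (540/590 nm). Activity = fluorescence equivalent to Rose Bengal sodium.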

[16] = qHTS assay to test for compound auto fluorescence at 460 nm (blue) in HepG2 cell free culture (AID 720685)
Summary of the method: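 Cell-free plates of MEM plus 10% FBS received 23 nL compound or DMSO vehicle; blue-channel (405/460 nm) intensity scored against triamterene as reference fluorophore.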

[17] = qHTS assay to test for compound auto fluorescence at 535 nm (green) in HepG2 cell free culture (AID 720686)
[18] = qHTS assay to test for compound auto fluorescence at 460 nm (blue) in HepG2 cells (AID 720687)
Summary of the method: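 Blue-channel autofluorescence (Ex/Em 405/460 nm, triamterene-equivalent) was measured after 1 hr compound exposure at 37 C, 5% CO2. Cells were HepG2, plated overnight at 37 C in MEM plus 10% FBS.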

[19] = molecular target: Glucocorticoid receptor (Homo sapiens) (UniProt P04150); experiment: qHTS assay to identify small molecule agonists of the glucocorticoid receptor (GR) signaling pathway (AID 720691; active means well fitted activation curve with a large enough effect in the signal ratio in the repeat runs, not every such curve was filed as active; the % refers to the signal ratio)
Summary of the method: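 Cells: GR-bla HeLa, endogenous GR with stably integrated GRE-beta-lactamase reporter. Treatment 18 h, 37 C, compounds delivered in DMSO. Detection via LiveBLAzer B/G FRET substrate, 2 h RT, fluorescence intensity.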

[20] = molecular target: Glucocorticoid receptor (Homo sapiens) (UniProt P04150); experiment: qHTS assay to identify small molecule antagonists of the glucocorticoid receptor (GR) signaling pathway (AID 720692; active means well fitted inhibition curve with a large enough effect in the signal ratio in the repeat runs, not every such curve was filed as active; the % refers to the signal ratio)
Summary of the method: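 Quantitative HTS in antagonist format: HeLa cells expressing endogenous GR and a stably integrated GRE-bla reporter, stimulated with 5 nM dexamethasone (final) alongside test compounds for 18 h.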

Measured: Potency

Chain of Glucocorticoid receptor (Homo sapiens) (P04150 whole entry, looked up): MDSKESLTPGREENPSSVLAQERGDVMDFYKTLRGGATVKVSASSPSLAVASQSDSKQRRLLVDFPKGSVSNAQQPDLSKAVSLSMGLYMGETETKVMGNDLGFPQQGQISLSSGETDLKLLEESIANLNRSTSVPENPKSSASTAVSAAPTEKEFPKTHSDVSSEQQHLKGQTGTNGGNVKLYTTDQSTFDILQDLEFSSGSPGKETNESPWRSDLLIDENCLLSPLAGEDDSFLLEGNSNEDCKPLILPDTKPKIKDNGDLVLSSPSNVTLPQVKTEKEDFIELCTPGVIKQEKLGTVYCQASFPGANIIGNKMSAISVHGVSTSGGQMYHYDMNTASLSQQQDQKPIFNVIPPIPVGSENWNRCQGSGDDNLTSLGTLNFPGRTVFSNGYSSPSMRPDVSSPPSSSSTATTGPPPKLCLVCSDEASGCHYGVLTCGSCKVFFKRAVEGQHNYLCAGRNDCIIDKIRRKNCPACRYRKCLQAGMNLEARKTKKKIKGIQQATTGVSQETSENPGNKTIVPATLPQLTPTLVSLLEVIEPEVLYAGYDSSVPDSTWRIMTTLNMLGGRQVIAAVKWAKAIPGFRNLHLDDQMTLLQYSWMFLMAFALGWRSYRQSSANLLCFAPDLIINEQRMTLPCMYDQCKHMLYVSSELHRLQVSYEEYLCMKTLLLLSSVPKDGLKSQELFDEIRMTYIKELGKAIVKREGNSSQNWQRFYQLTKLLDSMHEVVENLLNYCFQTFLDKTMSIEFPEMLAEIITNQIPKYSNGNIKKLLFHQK

FC(F)OC(Cl)C(F)(F)F (stereo not given)
inactive: all assays above

CCOC(=O)c1ccc(C)cc1
not listed: [13]
inactive: all other assays above

O=C(O)CNC(=O)c1ccc([N+](=O)[O-])cc1
not listed: [19] | [20]
inactive: all other assays above

O=C1CCCC(=O)C1
not listed: [17]
inactive: all other assays above

CC(C)(O)C#CC(C)(C)O
not listed: [19] | [20]
inactive: all other assays above

CN1CC(=O)NC1=N
inactive: all assays above

CCn1ccnc1CC1COc2ccccc2O1 (stereo not given)
not listed: [20]
inactive: all other assays above

CCCCCCOC(=O)CCCCC(=O)OCCCCCC
not listed: [19] | [20]
inactive: all other assays above

CC(C)c1cc2c(cc1S(=O)(=O)O)[C@@]1(C)CCC[C@@](C)(C(=O)O)[C@@H]1CC2
not listed: [19] | [20]
inactive: all other assays above

Cc1cc(O)cc2c1O[C@](C)(CCC[C@H](C)CCC[C@H](C)CCCC(C)C)CC2
not listed: [20]
inactive: all other assays above

C=COCC1CCC(CO)CC1 (stereo not given)
not listed: [3] | [10]
inactive: all other assays above

C[C@@H]1CCN(C(=O)[C@H](CCCN=C(N)N)NS(=O)(=O)c2cccc3c2NC[C@H](C)C3)[C@@H](C(=O)O)C1
not listed: [6] | [7] | [19] | [20]
inactive: all other assays above

CCOC(=O)CCC(C)=O
not listed: [6] | [10]
inactive: all other assays above

Cn1c(N)c(N=O)c(=O)n(C)c1=O
not listed: [3] | [10]
inactive: all other assays above

CS(=O)(=O)O
not listed: [6] | [7] | [8] | [17]
inactive: all other assays above

Cc1ccc(Cl)cc1Cl
not listed: [6] | [8]
inactive: all other assays above

COC(C)(C)CCCC(C)CC=O (stereo not given)
not listed: [6] | [10] | [13]
inactive: all other assays above

C1CN(CCOCCN2CCOCC2)CCO1
not listed: [6] | [7]
inactive: all other assays above

C=C[Si](OC(=C)C)(OC(=C)C)OC(=C)C
not listed: [6] | [10] | [19] | [20]
inactive: all other assays above

Cc1cc2c(cc1S(N)(=O)=O)S(=O)(=O)CCC2
not listed: [6] | [17]
inactive: all other assays above

c1ccc([C@H]2CN3CCSC3=N2)cc1
not listed: [6] | [10] | [17] | [20]
inactive: all other assays above

CN1CCCC1
not listed: [6] | [7] | [17] | [19] | [20]
inactive: all other assays above

C=CCCCCCCCCC=O
not listed: [6] | [8] | [13]
inactive: all other assays above

Nc1ccc(S(=O)(=O)Nc2ccnn2-c2ccccc2)cc1
not listed: [6] | [10]
inactive: all other assays above

COC(=O)c1ccc(C)cc1C1=NC(C)(C(C)C)C(=O)N1 (stereo not given)
not listed: [6] | [8]
inactive: all other assays above

Cc1c(NC(C)C)c(=O)n(-c2ccccc2)n1C
not listed: [3] | [10]
inactive: all other assays above

COc1ccc(CCN(C)CCCC(C#N)(c2cc(OC)c(OC)c(OC)c2)C(C)C)cc1OC (stereo not given)
not listed: [6] | [7] | [10]
inactive: all other assays above

CCOC(=O)[C@H](CCc1ccccc1)N[C@@H](C)C(=O)N1[C@H](C(=O)O)C[C@@H]2CCC[C@@H]21
not listed: [6] | [13] | [17] | [20]
inactive: all other assays above

COC(=O)NN
not listed: [6] | [7] | [13]
inactive: all other assays above

O=C(CCCN1CCC(O)(c2cccc(C(F)(F)F)c2)CC1)c1ccc(F)cc1
not listed: [6] | [8] | [10]
inactive: all other assays above

Nc1ccccc1S(=O)(=O)O
not listed: [6] | [7] | [8] | [19] | [20]
inactive: all other assays above
